Measured values published in PubChem BioAssay.
Inconclusive results are not listed. Activity calls are given as the source filed them.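 The calls were made as follows, unless noted: active = normalized viability below 100% at a tested concentration; inactive = the rest.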 Numbered stars: 1 amine (or outer) side, 2 acyl side, 3 side chain; on linkers, the order of the positions; unused ones are H or OH. Bridge positions count the residues as written; N and C are the ends. Square brackets hold non-standard residues; d marks the D form. Peptide text beside a SMILES is read from it. I, II: the chains in the order shown. Actinocin(9to1) = Cc1c2oc3c(C)ccc(C(=O)[*:1])c3nc-2c(C(=O)[*:2])c(N)c1=O; NMeV = CN[CH](C(=O)O)C(C)C; Sar = CNCC(=O)O

Legend:
[1] = viability loss in pontine glioma line – cell-based, SU-DIPG-XVII, MIPE5.0, CellTiter-Glo, qHTS, dose response (AID 1347060; cut-off not given, nearly all actives have AC50 up to about 26 µM;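 as to AC50: cells exposed to compound for 48 hours before viability readout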); conditions: CellTiter-Glo ATP luminescence
[2] = viability loss in pontine glioma line – cell-based, SU-DIPG-XXV, MIPE5.0, CellTiter-Glo, qHTS, dose response (AID 1347065; cut-off not given, nearly all actives have AC50 up to about 26 µM;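 also: cells exposed to compound for 48 hours before ATP readout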); conditions: CellTiter-Glo ATP luminescence
[3] = JHH-DIPG-1 glioma cell viability, MIPE5.0 library, CellTiter-Glo luminescence, qHTS (AID 1347067; cut-off not given, nearly all actives have AC50 up to about 26 µM;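 also: cells exposed to compound for 48 hours before readout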); conditions: JHH-DIPG-1 glioma viability, CellTiter-Glo ATP luminescence
[4] = growth inhibition of DIPG cells – cell-based, MIPE5.0 library, qHTS (AID 1347068; cut-off not given, nearly all actives have IC50 up to about 30 µM;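 as to IC50: cells exposed to compound for 48 hours before viability readout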); conditions: SU-DIPG-XXV viability
[5] = drug combination growth inhibition, ovarian cancer – cell-based, oncology-focused library, rucaparib conditional, profiling panel (AID 1508598); conditions: patient-derived ovarian cancer cells, CellTiter-Glo viability, 144 h, hits give low values

Nc1ccn([C@@H]2CS[C@H](CO)O2)c(=O)n1
inactive: outcome [1] | outcome [2] | outcome [3] | outcome [4]

CC1c2cccc(O)c2C(O)=C2C(=O)C3(O)C(O)=C(C(N)=O)C(=O)C(N(C)C)C3C(O)C21 (stereo not given)
inactive: outcome [3] | outcome [4]

O=C(O)C[C@H](O)C[C@H](O)/C=C/c1c(C2CC2)nc2ccccc2c1-c1ccc(F)cc1
active: AC50 [2] 9340 nM | AC50 [3] 9340 nM
inactive: outcome [4]

CC(C)c1ccc2c(c1)c(SC(C)(C)C)c(CC(C)(C)C(=O)O)n2Cc1ccc(Cl)cc1
active: AC50 [1] 18600 nM | AC50 [2] 18600 nM | AC50 [3] 26300 nM
inactive: outcome [4]

COC(=O)Nc1nc2ccc(C(=O)c3ccc(F)cc3)cc2[nH]1
active: AC50 [1] 417 nM | AC50 [2] 332 nM | AC50 [3] 417 nM

Nc1nc(Cl)nc2c1ncn2[C@H]1C[C@H](O)[C@@H](CO)O1
inactive: outcome [3] | outcome [4] | viability ([5]; at 0.000305 µM, OCI-C5x cells, with rucaparib 10 µM, 100% = cells with rucaparib alone) 104% | viability ([5]; at 0.000305 µM, OCI-C5x cells, without rucaparib) 113% | viability ([5]; at 0.000305 µM, OCI-P5x cells, with rucaparib 20 µM, 100% = cells with rucaparib alone) 106% | viability ([5]; at 0.000305 µM, OCI-P5x cells, without rucaparib) 108% | viability ([5]; at 0.00122 µM, OCI-C5x cells, with rucaparib 10 µM, 100% = cells with rucaparib alone) 101% | viability ([5]; at 0.00122 µM, OCI-C5x cells, without rucaparib) 115% | viability ([5]; at 0.00122 µM, OCI-P5x cells, with rucaparib 20 µM, 100% = cells with rucaparib alone) 108% | viability ([5]; at 0.00122 µM, OCI-P5x cells, without rucaparib) 110% | viability ([5]; at 0.00488 µM, OCI-C5x cells, without rucaparib) 113% | viability ([5]; at 0.00488 µM, OCI-P5x cells, with rucaparib 20 µM, 100% = cells with rucaparib alone) 106% | viability ([5]; at 0.00488 µM, OCI-P5x cells, without rucaparib) 106% | viability ([5]; at 0.0195 µM, OCI-C5x cells, with rucaparib 10 µM, 100% = cells with rucaparib alone) 111% | viability ([5]; at 0.0195 µM, OCI-C5x cells, without rucaparib) 111% | viability ([5]; at 0.0195 µM, OCI-P5x cells, with rucaparib 20 µM, 100% = cells with rucaparib alone) 108% | viability ([5]; at 0.0781 µM, OCI-C5x cells, with rucaparib 10 µM, 100% = cells with rucaparib alone) 105% | viability ([5]; at 0.0781 µM, OCI-C5x cells, without rucaparib) 109% | viability ([5]; at 0.0781 µM, OCI-P5x cells, with rucaparib 20 µM, 100% = cells with rucaparib alone) 107% | viability ([5]; at 0.313 µM, OCI-C5x cells, with rucaparib 10 µM, 100% = cells with rucaparib alone) 112%
active: AC50 [1] 833 nM | viability ([5]; at 0.00488 µM, OCI-C5x cells, with rucaparib 10 µM, 100% = cells with rucaparib alone) 96% | viability ([5]; at 0.0195 µM, OCI-P5x cells, without rucaparib) 91.4% | viability ([5]; at 0.0781 µM, OCI-P5x cells, without rucaparib) 76.7% | viability ([5]; at 0.313 µM, OCI-C5x cells, without rucaparib) 95.6% | viability ([5]; at 0.313 µM, OCI-P5x cells, with rucaparib 20 µM, 100% = cells with rucaparib alone) 88.9% | viability ([5]; at 0.313 µM, OCI-P5x cells, without rucaparib) 50.8% | viability ([5]; at 1.25 µM, OCI-C5x cells, with rucaparib 10 µM, 100% = cells with rucaparib alone) 95.8% | viability ([5]; at 1.25 µM, OCI-C5x cells, without rucaparib) 94.4% | viability ([5]; at 1.25 µM, OCI-P5x cells, with rucaparib 20 µM, 100% = cells with rucaparib alone) 50.8% | viability ([5]; at 1.25 µM, OCI-P5x cells, without rucaparib) 37% | viability ([5]; at 5 µM, OCI-C5x cells, with rucaparib 10 µM, 100% = cells with rucaparib alone) 72.5% | viability ([5]; at 5 µM, OCI-C5x cells, without rucaparib) 54.1% | viability ([5]; at 5 µM, OCI-P5x cells, with rucaparib 20 µM, 100% = cells with rucaparib alone) 35.7% | viability ([5]; at 5 µM, OCI-P5x cells, without rucaparib) 18.1%

COc1cc(C)c(/C=C/C(C)=C/C=C/C(C)=C/C(=O)O)c(C)c1C
inactive: outcome [3] | outcome [4]
active: AC50 [2] 11800 nM

COc1cc(C[C@@H](CO)[C@H](CO)Cc2ccc(O)c(OC)c2)ccc1O
inactive: outcome [1] | outcome [2] | outcome [3] | outcome [4]

O=C1c2c(O)cc(O)cc2O[C@H](c2ccc(O)c(O)c2)[C@H]1O
inactive: outcome [2] | outcome [3] | outcome [4]

Cc1c2oc3c(C)ccc(C(=O)NC4C(=O)NC(C(C)C)C(=O)N5CCCC5C(=O)N(C)CC(=O)N(C)C(C(C)C)C(=O)OC4C)c3nc-2c(C(=O)NC2C(=O)NC(C(C)C)C(=O)N3CCCC3C(=O)N(C)CC(=O)N(C)C(C(C)C)C(=O)OC2C)c(N)c1=O (stereo not given) (I: TVP[Sar][NMeV] / II: TVP[Sar][NMeV]; ester I:1-I:C, II:1-II:C; linker I:N-II:N via Actinocin(9to1); configuration not given here)
active: AC50 [1] 4.07 nM | AC50 [2] 18.2 nM | AC50 [3] 6.45 nM | IC50 [4] 72.3 nM
